A short description of assay [1]: qHTS profiling for inhibitors of Plasmodium falciparum proliferation (AID 504749).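 For activity, negative = inhibition: 0% = DMSO vehicle and full inhibition = artemisinin control.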 Note: nearly all actives have a fitted effect of over 60% in size. The conditions noted are these: P. falciparum in erythrocytes, SYBR Green DNA, 72 h. An outline of the steps:
(§1)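 Quantitative HTS: compounds pinned into medium, infected erythrocytes added (0.3% parasitemia, 2.5% hematocrit), 72 h culture at 37 C under 5% CO2. Saponin/Triton lysis with SYBR Green I, overnight RT, then fluorescence read.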

The subject of a further assay is AA1029. Described as above. The conditions noted are these: P. falciparum in erythrocytes, SYBR Green DNA, 72 h; series mostly up to 28.7 µM. An outline of the steps: as §1
The subject of another assay is AS120. The assay is described as above. As to conditions: P. falciparum in erythrocytes, SYBR Green DNA, 72 h; series mostly up to 28.7 µM. In a few lines:
as §1

A further assay concerns ATS189. The assay is described as above. The conditions noted are these: P. falciparum in erythrocytes, SYBR Green DNA, 72 h; series mostly up to 28.7 µM. In a few lines: as §1
The subject of another assay is ATS95. The assay is described as above. The conditions noted are these: P. falciparum in erythrocytes, SYBR Green DNA, 72 h; series mostly up to 28.7 µM. An outline of the steps: as §1
In a further assay the test system is C2A. The description is as above. As to conditions: P. falciparum in erythrocytes, SYBR Green DNA, 72 h; series mostly up to 28.7 µM. In a few lines:
as §1

The test system of a further assay is CP185. The description is as above. As to conditions: P. falciparum in erythrocytes, SYBR Green DNA, 72 h; series mostly up to 28.7 µM. In a few lines:
as §1

The next assay concerns CP192. The description is as above. The conditions noted are these: P. falciparum in erythrocytes, SYBR Green DNA, 72 h; series mostly up to 28.7 µM. In a few lines: as §1
For another assay, the system named is CP194. The assay is described as above. As to conditions: P. falciparum in erythrocytes, SYBR Green DNA, 72 h; series mostly up to 28.7 µM. In a few lines:
as §1

The subject of the next assay is CP201. The assay is described as above. The conditions noted are these: P. falciparum in erythrocytes, SYBR Green DNA, 72 h; series mostly up to 28.7 µM. In a few lines:
as §1

In the next assay the test system is CP203. The assay is described as above. As to conditions: P. falciparum in erythrocytes, SYBR Green DNA, 72 h; series mostly up to 28.7 µM. In a few lines:
as §1

Another assay relates to CP211. The assay is described as above. The conditions noted are these: P. falciparum in erythrocytes, SYBR Green DNA, 72 h; series mostly up to 28.7 µM. In a few lines:
as §1

In another assay the test system is CP215. Described as above. The conditions noted are these: P. falciparum in erythrocytes, SYBR Green DNA, 72 h; series mostly up to 28.7 µM. In a few lines: as §1
For the next assay, the system named is CP217. Described as above. The conditions noted are these: P. falciparum in erythrocytes, SYBR Green DNA, 72 h; series mostly up to 28.7 µM. In a few lines:
as §1

For another assay, the system named is CP237. The assay is described as above. The conditions noted are these: P. falciparum in erythrocytes, SYBR Green DNA, 72 h; series mostly up to 28.7 µM. An outline of the steps: as §1
Another assay has as its system CP238. The description is as above. As to conditions: P. falciparum in erythrocytes, SYBR Green DNA, 72 h; series mostly up to 28.7 µM. An outline of the steps:
as §1

Another assay has as its system 3D7. The assay is described as above. As to conditions: P. falciparum in erythrocytes, SYBR Green DNA, 72 h; series mostly up to 28.7 µM. An outline of the steps:
as §1

The next assay has as its system CP191. The description is as above. The conditions noted are these: P. falciparum in erythrocytes, SYBR Green DNA, 72 h; series mostly up to 28.7 µM. An outline of the steps:
as §1

Another assay relates to 7G8. The assay is described as above. As to conditions: P. falciparum in erythrocytes, SYBR Green DNA, 72 h; series mostly up to 28.7 µM. In a few lines: as §1
Where [2] appears, read: at 28.7 µM (top of the series), parasite line A.
The mark [3] stands for this setting: at 28.7 µM (top of the series), parasite line B.

Records with an inconclusive call do not appear. Values without a mark were called inactive. Active and inactive are the calls of the source. Calls come from the whole dose curve; as a rule, active = well fitted inhibition curve with a large enough effect; inconclusive = small, poorly fitted or top-dose-only effect; inactive = flat fitted curve, though single readings scatter.
Potency is the fitted concentration of half-maximal effect.

As to `COC1=C(OC)C(=O)C(CCCCCCCCCCO)=C(C)C1=O`, the activity, negative = inhibition was -28.8% in [1] (setting [2]) and -11.7% in assay [1] (setting [3]). Moreover, the Potency result with AA1029, with AS120, in the assay on ATS189, in the assay on ATS95, in the assay with C2A and in the assay on CP185 was “inactive” in each case. Also, the Potency entry in the assay with CP192, with CP194, with CP201, with CP203, in the assay with CP211 and in the assay on CP215 was “inactive” each time. In addition, the Potency entry with CP217, in the assay with CP237 and with CP238 was “inactive” in each case.

Consider `CC(S)C(=O)NCC(=O)O` (centres undefined), for which the results for the activity, negative = inhibition in assay [1] (setting [2]) and in [1] (setting [3]) were 5.37% and 13.7%, respectively. For the same compound, the Potency entry with 3D7, in the assay with AA1029, with AS120, in the assay with ATS189, with ATS95 and with C2A was “inactive” each time. The Potency entry in the assay on CP185, in the assay with CP191, with CP192, in the assay with CP194, in the assay on CP201 and with CP203 was “inactive” throughout. The Potency entry with CP211, in the assay on CP215, with CP217, in the assay on CP237 and in the assay on CP238 was “inactive” throughout.

On to `CCCCC(CC)COC(=O)C(C#N)=C(c1ccccc1)c1ccccc1` (centres undefined), for which the Potency in assay [1] (parasite line A) was 11.2 µM (active); with 7G8, 10 µM (active). The Potency entry with C2A, with CP192, in the assay on CP201, with CP203, with CP211 and with CP238 was “inactive” throughout.

In the case of `CCN(CCO)CCCC(C)Nc1ccnc2cc(Cl)ccc12` (centres undefined), the values for the Potency (in assay [1] (parasite line A); in [1] (parasite line B); with 3D7) were 0.708 µM (active), 1 µM (active) and 0.562 µM (active), respectively. Also, the Potency entry with AA1029, in the assay on AS120, in the assay with ATS189, with ATS95, in the assay on C2A and in the assay with CP185 was “inactive” in each case. The Potency entry with CP191, in the assay with CP192, in the assay with CP194, in the assay with CP201, in the assay with CP203 and with CP211 was “inactive” in each case. The Potency entry in the assay with CP215, in the assay on CP217, in the assay on CP237 and in the assay with CP238 was “inactive” each time.

Turning to `Cc1cc(=O)c2c(O)c3c(O)cc(=O)c4c3c3c(cc(O)c1c23)C(C)(C)C=4O`, the Potency in assay [1] (parasite line A) is 2.51 µM (active); in assay [1] (parasite line B), 1 µM (active); in the assay on 3D7, 1.58 µM (active); in the assay on AA1029 it was 1.78 µM (active); with AS120 it was 1.78 µM (active); with ATS189, 1.41 µM (active). In addition, the Potency is 2 µM (active) in the assay on ATS95; 1.58 µM (active) in the assay on C2A; 1.58 µM (active) with CP185; 1.12 µM (active) with CP191; 2.69 µM (active) in the assay on CP194; 1.9 µM (active) with CP203. Moreover, the Potency was 2.39 µM (active) in the assay on CP215, 0.891 µM (active) in the assay with CP217, 1.41 µM (active) with CP237 and 1 µM (active) with CP238.

As to `COc1ccc(C2(C#N)CCC(C(=O)O)CC2)cc1OC1CCCC1` (centres undefined), the results for the activity, negative = inhibition in assay [1] (setting [2]) and in [1] (setting [3]) were 10.1% and -9.11%, respectively. For the same compound, the Potency entry in the assay on 3D7, in the assay on 7G8, in the assay with AA1029, with AS120, with ATS189 and with ATS95 was “inactive” throughout. The Potency entry with C2A, in the assay with CP185, with CP191, with CP192, in the assay on CP194 and in the assay on CP201 was “inactive” each time. Further, the Potency entry with CP203, in the assay with CP211, in the assay on CP215, in the assay with CP217, with CP237 and in the assay on CP238 was “inactive” each time.

Take `Cc1cc(C2CCCCC2)n(O)c(=O)c1`: the Potency in assay [1] (parasite line B) is 3.55 µM (active); in the assay with 7G8 it was 3.16 µM (active); in the assay with AS120, 3.55 µM (active); in the assay on CP191, 3.16 µM (active); in the assay on CP203, 6.42 µM (active); with CP211, 6.42 µM (active). In addition, the Potency was 1.02 µM (active) in the assay with CP215 and 3.55 µM (active) in the assay with CP217.

In the case of `CCCCCCCCOc1ccccc1C(=O)Nc1ccc(C(=O)OCC[N+](C)(CC)CC)cc1`, the Potency in assay [1] (parasite line A) is 12.6 µM (active); in assay [1] (parasite line B), 10 µM (active); with 3D7 it was 10 µM (active); with 7G8 it was 12.6 µM (active); in the assay on AA1029 it was 10 µM (active); in the assay with ATS95, 7.94 µM (active). In addition, the Potency was 12.6 µM (active) with C2A; 8.91 µM (active) in the assay on CP185; 7.94 µM (active) in the assay on CP191; 10 µM (active) in the assay on CP217; 7.94 µM (active) with CP237; 8.91 µM (active) with CP238.

On to `Nc1nc(Cl)nc2c1ncn2[C@H]1C[C@H](O)[C@@H](CO)O1`, for which the activity, negative = inhibition was -3.94% in assay [1] (setting [2]) and 14.5% in assay [1] (setting [3]). Also, the Potency result in the assay with 3D7, in the assay with 7G8, in the assay on AA1029, in the assay on AS120, with ATS189 and in the assay on ATS95 was “inactive” each time. The Potency entry in the assay with C2A, in the assay on CP185, with CP191, in the assay on CP217, in the assay with CP237 and in the assay on CP238 was “inactive” in each case.

On to `O=C(O)c1cccc(-c2noc(-c3ccccc3F)n2)c1`, for which the figures for the activity, negative = inhibition in assay [1] (setting [2]) and in [1] (setting [3]) were -1.01% and 10.4%, respectively. In addition, the Potency result in the assay on 3D7, in the assay on 7G8, with AA1029, in the assay on AS120, in the assay on ATS189 and in the assay on ATS95 was “inactive” throughout. Moreover, the Potency entry in the assay with C2A, in the assay with CP185, with CP191, with CP192, with CP194 and in the assay on CP201 was “inactive” throughout. Further, the Potency result in the assay with CP203, with CP211, with CP215, in the assay with CP217, with CP237 and in the assay with CP238 was “inactive” throughout.

As for `Cc1cc(=O)oc2cc(O)ccc12`, the Potency result in the assay with 7G8, in the assay with AA1029, in the assay on ATS95, in the assay with CP191, with CP192 and in the assay with CP194 was “inactive” each time. The Potency result in the assay on CP201, in the assay with CP203, with CP211, in the assay with CP215 and in the assay with CP237 was “inactive” each time.

Take `Cc1cc2cc3c(C)cc(=O)oc3c(C)c2o1`: the activity, negative = inhibition was 2% in assay [1] (at 12.8 µM (top of the series), parasite line A) and 12.4% in [1] (at 12.8 µM (top of the series), parasite line B). Further, the Potency entry in the assay on 3D7, with 7G8, with AA1029, with AS120, in the assay on ATS189 and with ATS95 was “inactive” in each case. Further, the Potency entry with C2A, in the assay on CP185, with CP191, in the assay with CP192, with CP194 and in the assay with CP201 was “inactive” in each case. The Potency entry in the assay on CP203, in the assay with CP211, in the assay with CP215, in the assay on CP217, in the assay on CP237 and in the assay on CP238 was “inactive” in each case.

(Values after PubChem BioAssay (NCATS).)
